Most compounds without a hit are left out; they make up all but 13% or so of the library.
HCMV inh – inhibitors of human cytomegalovirus. hit rate 4.5% among 410,000. HFF cells, HCMV-luciferase reporter, 72 h; active compounds read low. activity change, negative = inhibition, % at 57.5 µM; in the data active = activity change below about -60%; inconclusive = no clear call, values can overlap the other calls; inactive = above about -39%
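Cell-based, HFFs, 1000 cells/well, 16 h 37C; cpds in DMSO + HCMV-luc, MOI 1 PFU/cell; 72 h 37C; OneGlo luminescence after 5 min RT; norm. to buffer vs Salinomycin 10uM.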
Pf growth 48h – inhibits P. falciparum growth in the first generation, 48 h | P. falciparum luciferase growth in erythrocytes, 48 h | Potency, µM (doses to about 28.7 µM), without a hit: top-dose activity change, negative = inhibition, usual class: inhibitors | hit rate 5.9% among 310,000 | AID 504832; also: potency is read from the fitted curve at half-maximal effect
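Parasite viability was followed by luminescence of a genomically integrated firefly luciferase. Cultures held 0.1% parasitemia at 2% hematocrit (final), incubated under 5% CO2 at 37 C.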
Pf growth 96h – P. falciparum growth inhibition at 96 hour, primary screen for plastid delayed-death inhibitors. hit rate 6.9% among 320,000. AID 504834. P. falciparum luciferase reporter growth, 96 h. Potency, µM (titrated, usually from 28.7 µM), for inactives: at the highest dose activity change, negative = inhibition, hits mostly inhibitors; also: potency is read from the fitted curve at half-maximal effect
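Plates of compound plus infected erythrocytes (2% hematocrit, 0.05% parasitemia final) incubate 96 hours, 37 C, 5% CO2. Detection reagent added; reduced luminescence from the parasites' luciferase reporter flags inhibition.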
HCV inhibitor – inhibitors of hepatitis C virus infection; Potency, µM (doses to about 41.8 µM), without a hit: top-dose activity change, negative = inhibition, most hits filed as inhibitors; hit rate 3.4% among 340,000; AID 651820; Huh7.5.1 HCVcc-Cre infection, luciferase reporter, 44 h; also: potency is read from the fitted curve at half-maximal effect
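Reporter virus HCVcc-Cre (~0.5 moi) infects cells exposed to compound; seeding density 1,000 cells/well with 4 h settling beforehand. Luminescence, 15 sec read, taken 44 h post-infection following a 15 min RT substrate incubation.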
An asterisk follows results filed as active; ? = inconclusive; . = not tested or not shown; [ ] = dose if it differs, or a comment. Unless noted, calls follow the shape of the dose curve; as a rule, active = well fitted inhibition curve with a large enough effect; inconclusive = small, poorly fitted or top-dose-only effect, or another doubt; inactive = no such curve, though single readings can be large or run the other way. % is scaled to controls: 0 for no effect and ±100 for the full control effect.

SMILES	HCMV inh	Pf growth 48h	Pf growth 96h	HCV inhibitor
COc1ccc(NC(=O)Cn2cc(C(=O)c3ccccc3OC)c(=O)c3ccc(C)nc32)cc1OC	12	.	.	.
COc1ccc(C2(c3ccc(OC)cc3)NC(=O)N(Cn3nnc4ccccc4c3=O)C2=O)cc1	-24	12µM*	?	?
COc1ccc(-c2noc(CCC(=O)NCCCN3CCN(c4ccc(F)cc4)CC3)n2)cc1	-64*	?	?	22µM*
O=C(N/C(=C/c1cccs1)C(=O)N1CCCC1)c1ccccc1	7	30%	37%	4%
Cc1cc(C)n(/N=C/c2cccs2)c(=O)c1C#N	-76*	-12%	?	10%
CCN(CC)C(=O)c1cc(-c2ccc(Cl)cc2)on1	83	.	.	.
COc1cccc(CN(C)C(=O)CN2C(=O)NC(c3ccccc3)(c3ccccc3)C2=O)c1	0	10µM*	10µM*	-27%
CCCCNC(=O)c1nn(-c2ccc(C)cc2)c(=O)n(C)c1=O	-11	.	.	.

From PubChem
